According to PubChem BioAssay:
Calls of active or inactive are those of the source.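 How the source made its calls, unless noted: active means inhibition above 20% together with a positive visual image hit; inconclusive means visual image hit but inhibition not above 20%; inactive means no visual image hit.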

Tests used:
[1] = inhibitors of TNFa-induced NFkB p65 translocation, primary screen, imaging, HUVEC, MLSMR starter and 10KST1 sets (AID 438); settings: HUVEC TNFa-induced p65 nuclear translocation; cell count: measured here: nuclei count (cytotoxicity indicator), at 2.08 µM; inhibition: at 2 µM, stronger effect = higher value, 0% TNFa-plus-vehicle, 100% no-TNFa wells;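 further: compound added about 3h40 before a 20 min TNFalpha stimulation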;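 on inhibition: signal is the nuclear over cytoplasmic p65 intensity ratio per well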
[2] = inhibitors of mutant huntingtin aggregation, primary screen, imaging, exon1htt(103Q)mCFP cells, high-content imaging (AID 483;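 active means visual image review flags a hit and inhibition of aggregation exceeds 20%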;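 further: compound exposure lasted 3 days before fixation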;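 on nuclei count: percent of the per-plate median nuclei count of sample wells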); settings: exon1htt(103Q)mCFP cell line, aggregate imaging, at 2 µM; inhibition of aggregation: stronger effect = higher value; nuclei count: measured here: cell count, toxicity
[3] = inhibitors of E-selectin induction by TNFa, primary screen, imaging, HUVEC, immunofluorescence, MLSMR starter and 10KST1 sets (AID 487;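 active means visually confirmed hit in the image check and inhibition above 20%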;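 on inhibition: signal is fraction of cell area covered by stained E-selectin grains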;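 on nuclei count: 100% = median nuclei count of all wells on the same plate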); settings: HUVEC TNFalpha-induced E-selectin immunofluorescence imaging, at 2 µM; inhibition: stronger effect = higher value; nuclei count: measured here: cell number, toxicity
[4] = molecular target: Voltage-gated potassium channel subunit beta-2 (Rattus norvegicus) (UniProt P62483); experiment: KvBeta enzyme negative modulators, primary screen, biochemical, NADPH fluorescence (AID 622;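 active means fluorescence slope higher than the sample average by over 3 SD, cut at about -0.22 in these data, passing the limit was not always enough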;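 further: slope of raw intensity against log time taken from 70 to 1610 s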); settings: recombinant KvBeta, 4-cyanobenzaldehyde reduction, at 10 µM, stronger effect = higher value
Sequence of Voltage-gated potassium channel subunit beta-2 (Rattus norvegicus) (P62483 whole entry, looked up): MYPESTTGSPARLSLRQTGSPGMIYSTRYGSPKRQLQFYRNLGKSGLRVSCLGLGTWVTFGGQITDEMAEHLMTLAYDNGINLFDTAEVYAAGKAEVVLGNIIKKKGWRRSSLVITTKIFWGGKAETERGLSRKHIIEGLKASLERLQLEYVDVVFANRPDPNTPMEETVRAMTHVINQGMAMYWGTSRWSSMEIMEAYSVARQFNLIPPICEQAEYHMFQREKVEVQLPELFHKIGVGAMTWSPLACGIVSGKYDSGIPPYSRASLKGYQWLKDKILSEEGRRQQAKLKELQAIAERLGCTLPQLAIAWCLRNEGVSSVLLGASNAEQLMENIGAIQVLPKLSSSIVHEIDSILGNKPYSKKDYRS

[5] = molecular target: Voltage-gated potassium channel subunit beta-2 (Rattus norvegicus) (UniProt P62483); experiment: KvBeta positive modulators, primary screen, biochemical, NADPH fluorescence (AID 623;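 active means NADPH fluorescence slope more negative than the mean of all samples by about 3 SD, 99.7% confidence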;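 further: fluorescence intensity change per second fitted from 20 to 320 s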); settings: Recombinant KvBeta, NADPH fluorescence decrease slope, 10 min; at 10 µM; stronger effect = lower value
[6] = molecular target: Alpha-2C adrenergic receptor (Homo sapiens) (UniProt P18825); experiment: modulators of alpha2C/GIRK thallium flux, primary screen, cell-based, HEK293 alpha2C/GIRK1/2 (AID 624;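 active means fluorescence slope after compound addition differing from the mean of all screened samples at 99.7% confidence, in either direction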;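 further: slope of fluorescence ratio to pre-addition baseline per second over 15 to 24 s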); settings: thallium flux BTC fluorescence, at 10 µM, actives lie on both sides
Sequence of Alpha-2C adrenergic receptor (Homo sapiens) (P18825 whole entry, looked up): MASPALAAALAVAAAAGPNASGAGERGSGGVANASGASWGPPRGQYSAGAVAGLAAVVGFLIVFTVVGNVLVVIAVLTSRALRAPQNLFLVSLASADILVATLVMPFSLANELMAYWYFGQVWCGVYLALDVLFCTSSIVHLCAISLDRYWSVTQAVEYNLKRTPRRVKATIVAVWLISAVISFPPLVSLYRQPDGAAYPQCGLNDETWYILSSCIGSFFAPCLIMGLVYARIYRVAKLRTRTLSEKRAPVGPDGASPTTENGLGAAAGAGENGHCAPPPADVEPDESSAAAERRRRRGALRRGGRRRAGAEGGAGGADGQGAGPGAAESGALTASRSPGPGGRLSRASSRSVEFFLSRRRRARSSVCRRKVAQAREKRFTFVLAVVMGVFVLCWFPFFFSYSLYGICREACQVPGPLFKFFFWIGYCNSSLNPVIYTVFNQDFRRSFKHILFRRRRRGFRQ

[7] = inhibitors of Sendai virus-induced IRF3 signaling, primary screen, TLR/RLR signaling modifier project, cell-based, Sendai virus stimulus, luciferase, 10K MLSCN set (AID 602276;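 active means inhibition at or above 50% at 10 µM; inactive means inhibition below 50%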;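 further: firefly luciferase from ISG56 promoter only with Renilla not read in this screen; 0% = Sendai virus plus DMSO and 100% = medium plus DMSO without virus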); settings: HEK293 RL24 IRF3 luciferase reporter, at 10 µM, stronger effect = higher value
[8] = inhibitors of poly I:C-induced TLR3 signaling, primary screen, cell-based, poly I:C stimulus, luciferase, 10K MLSCN set (AID 602277;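 active means inhibition of the reporter signal at or above 50%; inactive means inhibition below 50%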); settings: HEK293-TLR3 RL24 IRF3 luciferase reporter, at 10 µM, stronger effect = higher value

SMILES | cell count [1] | inhibition [1] | inhibition of aggregation [2] | nuclei count [2] | inhibition [3] | nuclei count [3] | fluorescence slope [4] | NADPH fluorescence slope [5] | slope [6] | inhibition [7] | inhibition [8]
c1ccc2c(c1)CC(N1CCCCC1)c1ccccc1N2 (stereo not drawn) | 631 | -6.3% (inactive) | 10.2% (inactive) | 107% | -26.5% (inactive) | 83.5% | -0.41 (inactive) | -0.000142 (inactive) | 0.00466 (inactive) | 10.1% (inactive) | 24.1% (inactive)
Cc1cc(=O)[nH]c(=S)n1-c1ccccc1 | 656 | 7.7% (inactive) | 5.6% (inactive) | 103% | 23.3% (inactive) | 103% | -0.564 (inactive) | -3e-05 (inactive) | 0.00585 (inactive) | 15.3% (inactive) | 23.5% (inactive)
COc1ccc(C2CC(c3ccco3)n3ncnc3N2)cc1 (stereo not drawn) | 458 | 6% (inactive) | -19.3% (inactive) | 59.7% | -21.1% (inactive) | 96.4% | -0.4 (inactive) | -6.8e-05 (inactive) | 0.00517 (inactive) | 9.66% (inactive) | 39.2% (inactive)
CC(C)(C)SCCNC(=O)CSc1ccccc1 | 636 | -11% (inactive) | 8.5% (inactive) | 93% | -42.9% (inactive) | 78.7% | -0.586 (inactive) | -2.1e-05 (inactive) | 0.00555 (inactive) | -20.5% (inactive) | -23.4% (inactive)
COc1cc2c(cc1OC)C(C)N(C(=O)Cn1ncc3c1-c1ccccc1OC3)CC2 (stereo not drawn) | 697 | -4.8% (inactive) | -21.5% (inactive) | 114% | -39.6% (inactive) | 117% | -0.587 (inactive) | -3.4e-05 (inactive) | 0.008 (inactive) | 7.96% (inactive) | 17.3% (inactive)
Nc1nc2n(n1)C(c1c(F)cccc1Cl)CC(c1ccc(F)cc1)N2 (stereo not drawn) | 868 | 3.5% (inactive) | -46.8% (inactive) | 117% | -37% (inactive) | 110% | -0.455 (inactive) | -1.9e-05 (inactive) | 0.0048 (inactive) | -2.35% (inactive) | 25.6% (inactive)
CC(=O)C1=C(C)Nc2ncnn2C1c1cccc(OCc2ccccc2)c1 (stereo not drawn) | 610 | 0% (inactive) | 2.1% (inactive) | 103% | -51.7% (inactive) | 122% | -0.559 (inactive) | 4.9e-06 (inactive) | 0.0069 (inactive) | 11.8% (inactive) | 29% (inactive)
O=C(CN1CCCCCC1)OCCN=C1NS(=O)(=O)c2ccccc21 | 384 | -1.9% (inactive) | -3.1% (inactive) | 62.4% | -187% (inactive) | 133% | -0.599 (inactive) | -6.1e-06 (inactive) | 0.00669 (inactive) | 9.82% (inactive) | 8.03% (inactive)
CS(=O)(=O)N1CCCC(C(=O)N2CCOCC2)C1 (stereo not drawn) | 683 | 1.2% (inactive) | 9.8% (inactive) | 92% | -142% (inactive) | 116% | -0.566 (inactive) | 6.2e-06 (inactive) | 0.00664 (inactive) | 11.5% (inactive) | 3.97% (inactive)
Cc1cc(NC(=O)COC(=O)C2COc3ccccc3O2)no1 (stereo not drawn) | 734 | -5.3% (inactive) | -24.5% (inactive) | 106% | -15.9% (inactive) | 103% | -0.407 (inactive) | -7.6e-05 (inactive) | 0.00343 (inactive) | 7.14% (inactive) | 12.6% (inactive)
COC(=O)c1ccccc1NS(=O)(=O)c1ccc(F)cc1 | 609 | 2.4% (inactive) | -3% (inactive) | 99.4% | -22.1% (inactive) | 114% | -0.523 (inactive) | -3.8e-05 (inactive) | 0.00602 (inactive) | 9.83% (inactive) | 17.7% (inactive)
CN(C)c1nc(N)nc(-c2nc3ccccc3s2)n1 | 824 | -2.1% (inactive) | -13.6% (inactive) | 97.7% | -96.9% (inactive) | 122% | -0.489 (inactive) | -2.4e-05 (inactive) | 0.00639 (inactive) | -26% (inactive) | -41.6% (inactive)
COc1ccc(-n2c(SCC#N)nc3ccccc3c2=O)cc1 | 314 | -4.7% (inactive) | -15.4% (inactive) | 105% | -11% (inactive) | 118% | -0.491 (inactive) | 7e-05 (inactive) | 0.00655 (inactive) | -8.69% (inactive) | -76.1% (inactive)
O=C(CNC(=O)c1ccccc1C(=O)O)c1ccccc1 | 653 | 1.8% (inactive) | 9.6% (inactive) | 105% | -147% (inactive) | 124% | -0.42 (inactive) | 1.4e-05 (inactive) | 0.00616 (inactive) | -17.6% (inactive) | -49% (inactive)
CCN(CC(=O)Nc1c(C(=O)OC)[nH]c2ccccc12)c1ccc2c(c1)OCO2 | 309 | -2.1% (inactive) | -25.6% (inactive) | 70.8% | -53.3% (inactive) | 103% | -0.376 (inactive) | -6.7e-05 (inactive) | 0.00578 (inactive) | 20.2% (inactive) | 8.63% (inactive)
CCn1c(Cc2ccccc2)nnc1SCC(=O)Nc1cc(C)on1 | 629 | -3.3% (inactive) | 5.6% (inactive) | 102% | -15.6% (inactive) | 112% | -0.513 (inactive) | -3.3e-05 (inactive) | 0.0074 (inactive) | -8.42% (inactive) | 23% (inactive)
COc1cc(C(=O)Nc2cccc(-c3nc4cc(C)ccc4o3)c2)cc(OC)c1OC | 507 | 7% (inactive) | -1.2% (inactive) | 90.7% | -126% (inactive) | 126% | -0.582 (inactive) | -3.2e-05 (inactive) | 0.0093 (inactive) | 0.465% (inactive) | -22.5% (inactive)
c1cc(CNc2ccc3c(c2)OCO3)ccn1 | 240 | -3.9% (inactive) | 17.7% (inactive) | 83.7% | -91.7% (inactive) | 112% | -0.48 (inactive) | -1.4e-05 (inactive) | 0.00585 (inactive) | -9.22% (inactive) | 13.6% (inactive)
O=C(CSc1oc(-c2ccco2)nc1S(=O)(=O)c1ccccc1)NCC1CCCO1 (stereo not drawn) | 497 | -13.9% (inactive) | 7.5% (inactive) | 98.6% | -95% (inactive) | 174% | -0.492 (inactive) | -4.8e-05 (inactive) | 0.00481 (inactive) | 9.95% (inactive) | 20.2% (inactive)
CC(C)CCNc1cc(=O)n(C)c(=O)n1C | 686 | -3.9% (inactive) | -15.5% (inactive) | 108% | 28.9% (inactive) | 88% | -0.459 (inactive) | 5e-05 (inactive) | 0.00778 (inactive) | 0.49% (inactive) | 8.23% (inactive)
COC(=O)c1[nH]c2ccc(F)cc2c1NS(=O)(=O)c1ccc(OC)cc1OC | 682 | -11% (inactive) | -3.2% (inactive) | 106% | -80.2% (inactive) | 152% | -0.598 (inactive) | -5.6e-05 (inactive) | 0.00552 (inactive) | 16.7% (inactive) | 45.4% (inactive)
O=S(=O)(NCC1CCCO1)c1cc(Cl)ccc1Br (stereo not drawn) | 426 | -0.2% (inactive) | 7.4% (inactive) | 108% | -4.9% (inactive) | 117% | -0.506 (inactive) | 7.7e-05 (inactive) | 0.00336 (inactive) | -13.6% (inactive) | -30.7% (inactive)
CCC(=O)N1Cc2ccccc2-c2ccccc2C1=O | 642 | 3% (inactive) | -14.4% (inactive) | 98.3% | 11% (inactive) | 126% | -0.618 (inactive) | -1.2e-05 (inactive) | 0.006 (inactive) | 12.1% (inactive) | 12.9% (inactive)
NC(=O)CSc1nnc(-c2cc3ccccc3o2)n1Cc1ccccc1 | 426 | 6.3% (inactive) | -2.8% (inactive) | 101% | -33% (inactive) | 129% | -0.272 (inactive) | 1.6e-05 (inactive) | 0.003 (inactive) | 19.8% (inactive) | 18.4% (inactive)
CCn1cc(C(=O)NCC2CCCO2)c(=O)c2cc(S(=O)(=O)N(C)C3CCCCC3)ccc21 (stereo not drawn) | 528 | 3.7% (inactive) | -8.9% (inactive) | 99.3% | -60.9% (inactive) | 97.9% | -0.629 (inactive) | -3.4e-05 (inactive) | 0.00653 (inactive) | 16.7% (inactive) | 33.2% (inactive)
Cc1cc(C)n2cc(CSc3nnnn3C)nc2n1 | 532 | -36.9% (inactive) | 9.5% (inactive) | 106% | 36.6% (inactive) | 65.8% | -0.256 (inactive) | -4.3e-06 (inactive) | 0.00505 (inactive) | 15.1% (inactive) | 19.7% (inactive)
Clc1ccc(OCc2nc(-c3ccccn3)no2)c(Br)c1 | 814 | 1.8% (inactive) | 4.2% (inactive) | 95% | -1.9% (inactive) | 121% | -0.595 (inactive) | -8.6e-06 (inactive) | 0.00567 (inactive) | -31.1% (inactive) | -134% (inactive)
Cc1cc(C)c(C#N)c(SCc2ccc(C#N)cc2)n1 | 609 | -7.7% (inactive) | -4.1% (inactive) | 52% | 40.3% (inactive) | 104% | -0.435 (inactive) | -5.8e-05 (inactive) | 0.00656 (inactive) | 5.07% (inactive) | -3.75% (inactive)
